This is a sample that favours compounds with a hit; in the whole collection about 2.4% have one here.
D2 PAM-1: human D2 receptor positive allosteric modulation. P14416. DiscoveRx D2 beta-arrestin cells, luminescence, 90 min; 100% = 57 uM dopamine signal. potentiation, % (test concentration not listed). actives 0.23% (n = 360,000); in the data active = potentiation above about 50%; inconclusive = mostly about 30% to 49%
Target sequence (P14416 whole entry, looked up): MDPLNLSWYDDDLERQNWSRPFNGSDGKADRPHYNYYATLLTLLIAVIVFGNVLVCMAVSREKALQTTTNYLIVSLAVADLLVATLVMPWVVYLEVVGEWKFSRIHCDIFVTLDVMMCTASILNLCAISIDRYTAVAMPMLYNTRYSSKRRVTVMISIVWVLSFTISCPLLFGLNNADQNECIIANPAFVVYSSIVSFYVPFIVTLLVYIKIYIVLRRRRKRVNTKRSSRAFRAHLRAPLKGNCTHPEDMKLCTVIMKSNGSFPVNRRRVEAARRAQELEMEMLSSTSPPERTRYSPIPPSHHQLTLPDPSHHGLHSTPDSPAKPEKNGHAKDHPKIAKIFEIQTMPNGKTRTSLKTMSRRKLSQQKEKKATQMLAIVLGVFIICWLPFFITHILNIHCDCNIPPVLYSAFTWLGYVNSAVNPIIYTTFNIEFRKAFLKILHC
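PathHunter beta-arrestin assay in DiscoveRx D2 cells. Compounds were added with an EC20 of dopamine (50 nM final) for 90 min at 37 deg C. Luminescence was read 1 h after detection reagent, with 57 uM dopamine as the EC100 control.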
D2 antagonist: antagonists of human D2 dopamine receptor; HEK293 TREx D2 cells, calcium flux, dopamine EC80; actives 2% (n = 340,000); AID 485344; P14416; inhibition, % at 10 µM; in the data active = inhibition above about 30%; inactive = below that, where a call was filed; also: 0% is about no effect
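Calcium mobilization kinetics were recorded at 1 s intervals in tetracycline-induced HEK293 T-REx D2 cells, first for 180 s after compound addition and then 180 s after EC80 dopamine.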
D2 ag-1: activates the human D2 dopamine receptor; HEK293 T-REx D2 cells, calcium flux agonist mode; activation, % at 2 µM; actives 0.53% (n = 340,000);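 active = activation over 3 SD above normal in the single-dose calcium agonist read, cut at about 30% in these data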; also: 0% is about no effect
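Agonism is scored from calcium flux in a force-coupled, inducible HEK293 cell line expressing D2, read kinetically for 180 s after compound addition against dopamine controls.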
D2 ag-2: human D2 receptor agonism in beta-arrestin assay; DiscoveRx PathHunter D2 beta-arrestin, luminescence, 90 min; 100% = 57 uM dopamine signal; actives 0.084% (n = 360,000); activation, % (no concentration beside the values); P14416; AID 624465; in the data active = activation above about 40%; inconclusive = between about 15% and that limit
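Agonist mode: compounds alone added to overnight-plated D2 PathHunter cells for 90 min at 37 C, with 57 uM final dopamine (EC100) defining full response. Beta-arrestin recruitment detected by chemiluminescent reagent, read after 1 h at ambient temperature.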
D2 PAM-2: positive allosteric modulators of human D2 dopamine receptor; potentiation, % at 10 µM; AID 485347; P14416; HEK293 T-REx D2, calcium flux, EC20 dopamine potentiation; actives 0.34% (n = 340,000);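 active = potentiation over 3 SD above the plate norm, cut at about 30% in these data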; also: 0% is about no effect
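Calcium flux readout, no-wash dye, 1 read/s. Inducible HEK293 Trex D2 line, overnight 30 C. Compound alone 180 s (agonist flags), then EC20 dopamine, another 180 s to score potentiation.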
The depositor's hits bear a star; u = inconclusive; x = not tested or not shown; ! = not confirmed by another sample.

SMILES	D2 PAM-1	D2 antagonist	D2 ag-1	D2 ag-2	D2 PAM-2
CCOc1ccccc1N1CCN(C(=O)c2ccc(-c3ccc(OC(C)=O)cc3)cc2)CC1	-4	31*	-2	-1	0
COc1ccc(OC)c(CNc2ncc(-c3ccc(Cl)cc3)n2C)c1	x	x	0	x	-9
O=C(COC(=O)/C=C/C(=O)N1CCN(c2ccccc2)CC1)NC(c1ccccc1)c1ccccc1	-1	69*	0	-3	-8
CCN(CC)c1ccc2cc(-c3nnc(-c4ccncc4)o3)c(=O)oc2c1	-12	66*	88*	-1	x
Cc1ccnc2c1ccc1c(C)ccnc12	-25	43*	1	-5	-18
O=C(CCC(=O)N1CC2CCCN2c2ccccc21)NCc1ccc(Cl)cc1 (configuration not stated)	x	x	0	x	-5
CCc1nn(CC(=O)NCCc2ccc(SC)cc2)c(=O)c2cc3sccc3n12	x	x	0	x	0
Cc1nn(-c2ccccc2)c2c1cc1c(=O)n(C)c(=O)nc-1n2-c1cccc(Cl)c1	x	x	0	x	12
CCC(=O)N1CCc2cc(CNS(=O)(=O)c3ccccc3F)ccc21	x	x	0	x	x
O=C1CCCCCN1CSc1nc2ccccc2s1	-6	3	-2	-4	36*
O=C(NC1CCN(Cc2ccccc2)CC1)c1ccccc1	-23	74*	0	-4	-26
Cc1nn(Cc2ccc([N+](=O)[O-])cc2)c(=O)n1-c1ccc(F)cc1	-14	-17	0	-3	17
Cc1ccc(CC(=O)NCc2cccnc2)cc1	x	67*	1	x	4
Fc1ccc(N/N=C2/CC(c3ccccc3)Oc3ccccc32)c(F)c1 (configuration not stated)	82*	3	0	14	-4
CCc1ccc(-n2nc(CO)c(C(=O)NC(C)c3ccc(Cl)cc3)n2)cc1 (configuration not stated)	x	x	-1	x	0
COC(=O)CC(NS(=O)(=O)c1cccs1)c1ccc2c(c1)OCO2 (configuration not stated)	-7	14	0	4	3
Cc1ccc(NC(=O)CSc2nc3ncccc3[nH]2)cc1F	x	x	-2	x	-19
Cc1ccc(NC(=O)c2ccc(CN3CCc4ccccc4C3)cc2)cc1	-41	17	1	-9	-17
CN(C(=O)CN1CCN(c2cnn(-c3ccccc3)c(=O)c2Cl)CC1)C1CCS(=O)(=O)C1 (configuration not stated)	7	33*	0	-2	-4
COc1cccc(N2CCN(CC(=O)Nc3ccc(-n4cnnn4)cc3)CC2)c1	-1	9	2	5	-4
O=C(Cn1c(-c2ccco2)nc2ccccc21)N1CCCCC1	-12	46*	1	-3	8
CCOC(=O)c1c(C)[nH]c(C(=O)C(C)Sc2ccc(Cl)cc2)c1C (configuration not stated)	2	16	-1	1	32*
COc1ccc(OC)c(CCNC(=O)c2ccc(NC3=NC4CS(=O)(=O)CC4S3)cc2)c1 (configuration not stated)	-3	34*	0	-3	19
COc1ccc(-c2nc3ccc([N+](=O)[O-])cc3[nH]2)cc1	17	1	1	3	5
CCc1ccc(C(=O)NC(Cc2c[nH]c3ccccc23)C(=O)OCC(=O)c2ccc(Br)cc2)cc1 (configuration not stated)	x	x	-1	x	-8
SMILES	D2 PAM-1	D2 antagonist	D2 ag-1	D2 ag-2	D2 PAM-2
COc1ccc2sc(N(CCN(C)C)C(=O)/C=C/c3cccs3)nc2c1	-17	36*	0	3	-23
COc1ccc(CCNC(=O)c2ccc3nc(N4CCOCC4)sc3c2)cc1OC	5	12	0	-4	4
CC(=O)c1c(-c2ccccc2)c2cc(Cl)ccc2[nH]c1=O	-46	75*	-1	-1	2
COCCOc1ccc(C(F)(F)F)cc1NC(=O)c1ccc(C(F)(F)F)cc1	-18	59*	1	0	7
CSc1nc(C(=O)N2CCCC(N3CCN(c4ccccc4C)CC3)C2)cs1 (configuration not stated)	-32	39*	2	-1	-14
CCN1CCC[C@H]1CNC(=O)c1cc(S(N)(=O)=O)ccc1OC	x	87*	1	x	-23
CCc1cccc(C)c1NC(=O)c1cnn(-c2ccc(OC)cc2)c1C1CCN(C(=O)OC(C)(C)C)CC1	x	x	0	x	-1
O=C(c1ccc2c3c(cccc13)CC2)C1CCCN(Cc2ccccn2)C1 (configuration not stated)	-7	37*	0	-2	-18
CCc1nnc(N/N=C/c2c(F)cccc2Cl)n1N	15	2	-1	41*	-2
O=[N+]([O-])c1cc(Cl)ccc1NCCNc1ncc(C(F)(F)F)cc1Cl	8	36*	0	-6	-11
CCCCOC(=O)c1ccc(NS(=O)(=O)c2c(C)nc3scc(C)n3c2=O)cc1	x	x	-1	x	-4
CCCCN(C)S(=O)(=O)c1cc(-c2cc(C)no2)ccc1C	x	x	0	x	9
Cc1ccc(-n2ncc3c(SCC(=O)NNC(=O)c4ccco4)ncnc32)cc1	-3	-1	0	1	32*
CC(C)c1ccc2oc(-c3cc(NC(=O)c4cccnc4)ccc3Cl)nc2c1	x	x	1	x	8
CN(CC(O)CN1CCOCC1)S(=O)(=O)O (configuration not stated)	-5	34*!	1	-2	4
NC(=S)NN=C1CCSCC1	-2	x	x	1	x
CC(C)NC(=O)CSc1cn(CC(=O)N2CCCCCC2)c2ccccc12	x	x	0	x	0
COCCN(C(=O)c1ccccc1)c1nnc(-c2cccnc2)s1	-1	48*	0	-3	8
Cc1cc(C)cc(NC(=O)CSc2nnc(-c3cc(C)[nH]n3)n2N)c1	-8	17	0	-4	0
CCCN1CCCc2cc(CN)ccc21	50*	9	0	4	-9
CCOC(=O)c1[nH]c(C)c(C(=O)N2CCOCC2)c1C	-1	3	1	0	3
O=C(OCc1cc(=O)n2nc(-c3cccs3)sc2n1)c1cccc(F)c1	x	x	0	x	-1
COCc1cc(C)n(CC(=O)Nc2ccc(NC(C)=O)cc2)c(=O)c1C#N	x	x	1	x	-9
CC(C)C(C(=O)Nc1ncn[nH]1)N1C(=O)c2ccccc2C1=O (configuration not stated)	2	3	0	-2	31*
O=C(CN1CCN(c2ccccc2)CC1)Nc1cccc(C(F)(F)F)c1	-21	21	2	-1	-31
O=C(/C=C/c1ccccc1)NC1CC2CCCC(C1)N2Cc1ccccc1 (configuration not stated)	x	88*	1	x	-23

Compound activity from PubChem.
